RE007 growth inh – less growth of the S. pombe RE007 Vpr strain; S. pombe RE007 Vpr strain, BacTiter-Glo ATP luminescence, 24 h; Potency, µM (series often up to 92.2 µM), inactives show top-dose activity change, negative = less growth, usual class: inhibitors; 360,000 tested, 0.21% active; active = well fitted falling curve with a large enough effect; inconclusive = small, poorly fitted or top-dose-only effect; inactive = no such curve, though single readings can be large or run the other way; also: potency is read from the fitted curve at half-maximal effect; % is scaled to controls: 0 for no effect and ±100 for the full control effect; nearly all actives have a fitted effect of over 50% in size
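Fission yeast strain RE007, carrying one chromosomally integrated HIV-1 vpr copy, was seeded at OD 0.01 in PMG+AL medium with 23 nL pinned compound. After 24 h at 30 °C and 99% humidity, viability was read by BacTiter-Glo luminescence.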
NS1 function inh – inhibitors of influenza NS1 protein function; Potency, µM (titrated, usually from 46.1 µM), inactives show at the highest dose activity, positive = more growth; 270,000 tested, 0.4% active; AID 2326; calls by dose curve; also: potency is read from the fitted curve at half-maximal effect; actives are rising curves; nearly all actives have a fitted effect of over 50% in size
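Recovery from NS1-induced slow growth read by OD600 in budding yeast switched to galactose assay medium (pH 6.0, -URA) at 1:100 dilution. Compound 23 nl per well; the matching strain lacking NS1 serves as control.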
TbPYK inhibitor – blocks Trypanosoma brucei pyruvate kinase. TbPYK enzyme, Kinase-Glo Plus ATP luminescence, 45 min. Potency, µM (top dose mostly 76.8 µM), for inactives: top-dose activity, negative = inhibition, usual class: inhibitors. 410,000 tested, 0.12% active; also: potency is read from the fitted curve at half-maximal effect; % is scaled to controls: 0 for no effect and ±100 for the full control effect; nearly all actives have a fitted effect of over 50% in size
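TbPYK + substrate in 50 mM TEA pH 7.2, 100 mM KCl, 10 mM MgCl2, 0.05% BSA, 0.01% Tween-20; cpd pinned; ADP 130 uM final; 45 min RT; Kinase-Glo Plus 10 min; luminescence endpoint.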
LmPK inhibitor – LmPK (Leishmania mexicana) enzyme inhibition. purified LmPK, Kinase-Glo ATP luminescence, 1 h. Potency, µM (highest dose often 57.5 µM), inactives show at the highest dose activity change, negative = inhibition, most hits filed as inhibitors. 290,000 tested, 0.37% active. AID 1721; also: potency is read from the fitted curve at half-maximal effect; % is scaled to controls: 0 for no effect and ±100 for the full control effect
Target sequence (Q27686 whole entry, looked up): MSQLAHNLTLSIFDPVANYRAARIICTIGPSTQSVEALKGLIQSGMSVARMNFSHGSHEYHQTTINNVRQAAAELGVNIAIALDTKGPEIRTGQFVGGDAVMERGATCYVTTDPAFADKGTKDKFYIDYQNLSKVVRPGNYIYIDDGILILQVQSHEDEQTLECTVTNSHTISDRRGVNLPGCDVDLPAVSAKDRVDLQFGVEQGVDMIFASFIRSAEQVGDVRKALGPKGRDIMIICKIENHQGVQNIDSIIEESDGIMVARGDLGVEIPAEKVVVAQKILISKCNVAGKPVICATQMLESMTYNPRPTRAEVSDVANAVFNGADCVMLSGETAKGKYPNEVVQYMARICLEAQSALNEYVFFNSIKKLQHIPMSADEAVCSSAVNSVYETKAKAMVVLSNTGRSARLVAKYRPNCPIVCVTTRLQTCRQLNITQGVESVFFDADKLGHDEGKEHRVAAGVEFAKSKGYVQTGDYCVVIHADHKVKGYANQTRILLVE
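Purified LmPK (0.1 nM) with 0.5 mM PEP and 0.1 mM ADP in imidazole buffer pH 7.2 with MgCl2/KCl, 1 h at room temperature. ATP formed was read by luciferase luminescence and normalized to no-enzyme and uninhibited controls.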
AMA1 RON2 block – inhibitors of Plasmodium falciparum AMA1-RON2 interaction | AlphaScreen AMA1-biotinylated RON2 peptide binding | Potency, µM (series often up to 58.2 µM), for the others: at the highest dose activity change, negative = inhibition, usual class: inhibitors | 360,000 tested, 0.2% active;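 also: potency is read from the fitted curve at half-maximal effect; 0% = vehicle wells and -100% = peptide control; nearly all actives have a fitted effect of over 45% in size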
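AMA1 (3D7) with his tag at 25 nM final met compounds first, then biotinylated RON2 peptide at 25 nM; detection used donor plus acceptor beads, 10 µg/mL apiece, read by AlphaScreen after 30 min at room temperature.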
Flu NS1 inh – influenza NS1 function inhibition validation; influenza NS1 function cell assay, 15-point titration; 1,400 tested, under 10 active; activity change, negative = inhibition, % at 32.9 µM; shares compounds with NS1 function inh; calls by dose curve; also: 0% is about no effect
Active calls of the source: *; ? = inconclusive; · = no result shown; ! = not active in a repeat; [ ] = dose if it differs, or a comment. Sampled rows, rich in hits. Any-hit rate of the full collection: about 0.92%. Unless noted, calls follow the shape of the dose curve; as a rule, active = well fitted curve in the direction sought with a large enough effect; inconclusive = small, poorly fitted or top-dose-only effect, or another doubt; inactive = no such curve, though single readings can be large; an effect the other way counts as inactive or inconclusive.

SMILES	RE007 growth inh	NS1 function inh	TbPYK inhibitor	LmPK inhibitor	AMA1 RON2 block	Flu NS1 inh
CCc1ccc(N(CC)C(=O)c2ccc3c(=O)n4c(nc3c2)CCCCC4)cc1	·	·	-7.2%	·	·	·
C=CCN(CC=C)Cc1cc(=O)oc2ccc3ccccc3c12	-26.8%	·	2.4%	·	29.8%	·
Cc1cccc(NC(=S)N=Nc2c(O)n(C)c3ccc(S(=O)(=O)N4CCOCC4)cc23)c1	·	?	-6.3%	3.4%	33.6%	1.6
Cc1ccc(SCC(=O)Nc2ccc3c(c2)C(=O)N(C)C3=O)cc1	12.1%	2.51µM*	0.0%	-4.5%	-1.8%	13.0
COc1ccc(-c2nn(-c3ccccc3)cc2/C=N/NC(=O)c2cccc(S(=O)(=O)Nc3ccccc3OC)c2)cc1	5.9%	10µM*	0.0%	1.7%	23.5%	4.5
COC(=O)c1ccccc1N/C=C/C(=O)c1ccc(Br)cc1	30.0%	-1.8%	-22.3%	-5.1%	-5.5%	·
O=C1c2ccccc2C(=O)N1c1nc2nccc(-c3ccccc3)n2n1	10.5%	?	0.5%	3.5%	25.5%	8.3
c1ccc2[nH]c(-c3cscn3)nc2c1	-11.1%[18.4 µM]	-9.7%	-5.7%	?	9.5%	·
CC(C)(C)c1ccc(C(=O)CCCN2CCC(OC(c3ccccc3)c3ccccc3)CC2)cc1	·	·	-1.7%	·	·	·
O=C(CSc1nccn1-c1ccc(F)cc1)Nc1ccc(OC(F)(F)F)cc1	·	·	3.1%	·	·	·
O=C(CNC(=O)C(c1ccccc1)c1ccccc1)N/N=C\c1ccc(C(=O)O)cc1	-4.9%	?	-0.4%	-2.7%	-3.2%	8.3
O=C(NCCc1ccc(Cl)cc1)c1c2c(nc3ccccc13)C(=O)N(C1CCCCC1)C2	·	·	3.0%	·	·	·
COc1cccc(NC(=O)CSc2nc(=O)n(Cc3cccnc3)c3c2CCC3)c1	·	·	-6.4%	·	·	·
CN(C)CCCn1cnc2cc(Cl)c(Cl)cc21	·	-3.1%	·	·	·	·
O=c1[nH]c(C2CCCN(S(=O)(=O)c3ccc(F)cc3)C2)nc2c1nnn2Cc1ccc(F)cc1 (stereo unspecified)	-5.4%	?	7.4%	6.4%	-0.6%	-4.8
CC(=O)c1cc(C#N)c(Oc2cc(C)cc(C)c2)nc1C	3.0%	-1.4%	?	-3.7%	3.7%	·
CCCn1c(SCC(=O)NNC(=O)c2ccccc2)nnc1-c1cccnc1	7.9%	?	-0.7%	6.3%	11.2%	1.7
CC1CCC(O)C/C1=C\C=C1/CCCC2(C)C1CCC2C(C)/C=C/C(C)C(C)C (stereo unspecified)	·	·	-7.6%	·	·	·
NNC(=O)CSc1cccc2cccnc12	0.0%	20.7%	-7.5%	5.4%	5.5%	·
COC(=O)c1cccc(C23CC4(C2)[C@H](CN(Cc2cccnc2)[C@@H]4c2ccccc2)C3c2ccc(C(F)(F)F)cc2)c1 (stereo partly specified)	19.4%	8.91µM*	2.5%	2.9%	8.3%	2.1
O=c1c[n+](CC[n+]2cc(=O)o[nH]2)[nH]o1	·	-0.3%	·	·	·	·
CCOC(=O)c1cc(OC(=O)c2ccccc2F)n(-c2ccccc2)n1	·	·	-14.9%	·	·	·
Cn1nnnc1SCC1=C(C(=O)O)N2C(=O)[C@@H](NC(=O)[C@H](OC=O)c3ccccc3)[C@H]2SC1	·	·	0.3%	·	·	·
COc1cc(OC)c(N(C)C(=O)Cn2ncc3c([nH]c4ccccc43)c2=O)cc1Cl	·	·	-1.2%	·	·	·
COc1ccc(N2C(N)=C(C#N)C(c3cccnc3)C3=C2CC(C)(C)CC3=O)cc1 (stereo unspecified)	4.0%	?	-13.1%	-0.8%	29.8%	-13.8
SMILES	RE007 growth inh	NS1 function inh	TbPYK inhibitor	LmPK inhibitor	AMA1 RON2 block	Flu NS1 inh
Cc1n[nH]c(C)c1CCc1nc2c3ccccc3nc(SCC(N)=O)n2n1	22.7%	3.16µM*	-3.8%	-2.4%	5.2%	-7.0
CCCCOc1ccc(CNC(=O)CCCN2C(=O)CSc3c2c(C)nn3-c2ccccc2)cc1	·	·	-8.0%	·	·	·
COc1cccc2c(=O)c(C(=O)NCc3cccs3)c[nH]c12	7.8%	1.41µM*	-1.0%	2.8%	55.8%	-4.1
O=C(c1cccc(F)c1)N1CCc2ccccc2C1	-6.7%	?	0.1%	0.6%	5.9%	-25.8
Brc1ccc(-c2noc(C3CCCCC3)n2)cc1	-6.8%	2.5%	-2.5%	-6.2%	-9.9%	·
NNC(=O)c1csc(Cc2c(Cl)sc3ccc(Cl)cc23)n1	16.9%	?	2.9%	9.5%	91.1%	-29.9
COC(=O)C1=C(C)NC2=C(C(=O)CCC2)C1c1cn(Cc2ccc(Cl)cc2Cl)nc1-c1ccccc1 (stereo unspecified)	-13.9%	12.6µM*	1.1%	0.6%	-29.7%	12.9
CC(=O)c1ccc(NC(=O)C(C)OC(=O)c2ccc(NS(=O)(=O)c3ccc(F)c(F)c3)cc2)cc1 (stereo unspecified)	2.6%	11.2µM*	2.7%	5.5%	-3.0%[11.6 µM]	15.8
O=C(N/N=C/c1c[nH]c2ccccc12)c1cc(-c2ccc3ccccc3c2)n[nH]1	3.6%	?	-8.4%	0.2%	3.7%	-2.9
O=C1OCCN1C(=O)[C@H]1[C@H](c2ccc([N+](=O)[O-])cc2)C(c2cccc(Cl)c2)=NN1c1ccccc1	-9.7%	22.4µM*	-3.0%	-2.2%	-18.2%	27.9
O=S(=O)(c1cccc(-c2csc(N/N=C/c3ccco3)n2)c1)N1CCOCC1	16.4%	5.0%	-11.6%	4.5%	21.3%	·
CCC(=O)Nc1sc2c(c1C#N)CC(C)(C)NC2(C)C	-5.0%	-25.2%	1.4%	-8.2%	-5.3%	·
CCOC(=O)c1c(S(=O)(=O)N2CCCC(C(=O)Nc3cccc(C#N)c3)C2)c(C)n(C)c1C (stereo unspecified)	·	·	0.8%	·	·	·
O=C(COc1ccc(Cl)cc1)Nc1ccccc1C(=O)OCc1cc(=O)n2ccsc2n1	·	·	0.5%	·	·	·
COc1ccc(C2(CNC(=O)CCC(=O)O)CCCC2)cc1	7.4%	12.6µM*	-11.4%	-2.4%	10.5%	8.7
O=C1c2ccccc2[C@@H]([C@@H]2c3ccccc3C(=O)c3cc(Br)ccc32)c2ccc(Br)cc21	·	-11.4%	·	·	·	·
Cc1cc2c(cc1S(=O)(=O)CCC(=O)N1CCCCC1C)OCC(=O)N2 (stereo unspecified)	·	·	-0.8%	·	·	·
CCOCCCNC(=O)C(NC(=O)CC1NC(=O)NC1=O)c1ccc(Cl)cc1 (stereo unspecified)	9.6%	0.891µM*	-1.3%	0.2%	-19.4%	-17.3
CC(C)(C)C(=O)Nc1ccc(C(=O)N/N=C/c2ccccc2OC(=O)c2ccc(Cl)cc2)cc1	8.7%	10µM*	18.0%	-4.1%	21.7%	20.5
c1ccc(-c2ccc(C(c3ccccc3)n3ccnc3)cc2)cc1 (stereo unspecified)	-7.0%	-84.7%	8.0%	10.6%	-21.7%	·
